# In all, about 310,000 compounds went through this assay and about 2,200 (0.71%) showed an effect of 50% or more. Effects have a minus sign here. The entries come from a sample that favours strong results as a whole.
# Biological target: human ether-à-go-go-related gene (hERG) potassium channel (human, UniProt Q12809)
# Assay: primary screen, population patch clamp on CHO cells stably expressing hERG; higher = less effect of the substance
# human ether-à-go-go-related gene (hERG) potassium channel, sequence (Q12809 whole entry, looked up): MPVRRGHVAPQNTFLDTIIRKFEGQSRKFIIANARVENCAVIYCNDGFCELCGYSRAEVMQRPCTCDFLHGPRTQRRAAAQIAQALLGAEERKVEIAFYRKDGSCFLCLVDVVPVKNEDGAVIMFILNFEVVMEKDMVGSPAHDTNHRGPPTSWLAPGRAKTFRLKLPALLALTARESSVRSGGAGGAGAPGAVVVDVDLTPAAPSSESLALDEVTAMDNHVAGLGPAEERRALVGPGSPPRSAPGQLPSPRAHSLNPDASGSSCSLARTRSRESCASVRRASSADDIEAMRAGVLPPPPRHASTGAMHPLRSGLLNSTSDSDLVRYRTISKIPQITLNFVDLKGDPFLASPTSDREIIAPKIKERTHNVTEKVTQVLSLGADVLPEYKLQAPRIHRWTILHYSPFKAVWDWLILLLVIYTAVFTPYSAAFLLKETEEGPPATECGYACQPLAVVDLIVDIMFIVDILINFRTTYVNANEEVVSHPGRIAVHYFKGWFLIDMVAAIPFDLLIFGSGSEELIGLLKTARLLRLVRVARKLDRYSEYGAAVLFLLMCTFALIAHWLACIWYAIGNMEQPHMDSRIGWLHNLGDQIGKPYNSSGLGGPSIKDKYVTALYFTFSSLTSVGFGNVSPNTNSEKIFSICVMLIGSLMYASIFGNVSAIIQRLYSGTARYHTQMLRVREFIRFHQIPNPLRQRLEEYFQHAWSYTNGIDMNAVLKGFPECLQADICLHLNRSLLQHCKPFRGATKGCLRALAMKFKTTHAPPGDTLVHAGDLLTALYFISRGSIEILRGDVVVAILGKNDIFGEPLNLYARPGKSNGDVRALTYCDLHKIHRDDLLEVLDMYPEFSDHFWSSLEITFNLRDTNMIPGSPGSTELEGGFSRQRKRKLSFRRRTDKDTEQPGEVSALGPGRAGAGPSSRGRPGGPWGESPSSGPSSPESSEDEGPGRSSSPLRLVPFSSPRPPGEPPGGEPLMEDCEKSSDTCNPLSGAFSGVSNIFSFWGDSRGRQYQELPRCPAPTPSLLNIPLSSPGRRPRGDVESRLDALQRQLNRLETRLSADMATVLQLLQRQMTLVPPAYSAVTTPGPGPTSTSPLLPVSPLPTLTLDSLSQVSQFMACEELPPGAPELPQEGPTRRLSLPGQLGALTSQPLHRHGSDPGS
row,Compound,"hERG current change (%, negative = inhibition) at 1uM [%]"
1,CCCCC(=O)Nc1cccc(NC(=O)CC)c1,10.3
2,Cc1ccc(OCCCCN2CCC(C)CC2)cc1.O=C(O)C(=O)O,-0.565
3,C=CCn1cc(CN2CCC(C(=O)Nc3cccc(-c4cccc(Cl)c4)c3)CC2)c(C)n1,-30
4,O=C(CSc1nnc(CNC(=O)c2ccccc2)o1)NCc1ccc2c(c1)OCO2,4.4
5,Cc1ccc(CN2C3=NCCN3c3ccccc32)cc1.Cl,-23.5
6,Cc1ccc(Nc2nc(N)nc(CN3CCN(C)CC3)n2)cc1,4.62
7,COc1ccc(C(=O)Oc2ccc(F)cc2C(=O)/C=C/c2ccc(OC)c(OC)c2)cc1,0.79
8,O=C(Cc1cccc(NC(=O)C2CCCN(C(=O)C3CCC3)C2)c1)Nc1cccc(C(=O)N2CCCC2)c1 (centres unmarked),9.32
9,Cc1cc(-c2ccc(C)c(S(=O)(=O)Nc3cc(C)on3)c2)on1,1.77
10,COc1ccc(CCN(C)C2CCCN(S(C)(=O)=O)C2)cc1OC (centres unmarked),6.5
11,CCOC(=O)C1(CCOC)CCN(Cc2ccc(C(=O)OC)cc2)CC1,0.201
12,Cc1ccc(S(=O)(=O)c2cc3c(=O)n4cccc(C)c4nc3n(Cc3ccncc3)c2=N)cc1,9.03
13,Nc1c(C(=O)c2ccccc2)sc2snc(SCC(=O)c3ccccc3)c12,14.8
14,CCC(=O)c1ccc(OCC(O)CN2CCN(C(c3ccccc3)c3ccccc3)CC2)cc1 (centres unmarked),-51.4
15,COCCn1ccc2c(OCC(=O)NCCc3ccccc3)cccc2c1=O,0.744
16,COc1ccc(CCNC(=O)CSc2n[nH]c(N)n2)cc1OC,18.1
17,Cc1ccccc1N1CCN(CC(=O)Nc2ccccc2C(=O)NC2CC2)CC1,-35.4
18,CCOCCCn1c(=NC(=O)c2ccco2)c(C(=O)OCC)cc2c(=O)n3cccc(C)c3nc21,-73.9
19,CCCCn1nnc(NC(=O)Cc2ccc(Cl)cc2)n1,-4.74
20,CCOc1cc(S(=O)(=O)NC2CC(C)(C)NC(C)(C)C2)ccc1Cl,11.2
21,O=C(c1cccc(Cl)c1)N1CCC(c2nc3ccccc3[nH]2)CC1,-0.145
22,CCCCN=C(C)C1=C(O)CSC1=O,15.8

row,Compound,"hERG current change (%, negative = inhibition) at 1uM [%]"
1,COc1cc(OC)c2ccc(=O)oc2c1C(CCN1CCCC1)c1ccc2c(c1)OCO2 (centres unmarked),-7.33
2,COc1ccc(C(=O)NCCCn2ccnc2)cc1[N+](=O)[O-],3.98
3,COc1ccc(CCNC(=O)c2cc3c(=O)n4cccc(C)c4nc3n(CC3CCCO3)c2=N)cc1 (centres unmarked),-79.4
4,CCOC(=O)c1c(NC(=O)Cc2ccccc2)sc2c1CCN(C)C2.Cl,-19.2
5,CCOc1cc(/C=C2\C(=O)ON=C2c2ccccc2)cc(Br)c1O,10.4
6,CC(=O)c1ccc(N2CCN(C(=O)COc3ccc(F)cc3)CC2)c(F)c1,-62.7
7,COc1ccc(Cn2nnnc2C(c2ccc(C)cc2)N2CCN(C3CCCC3)CC2)cc1.Cl (centres unmarked),-32.4
8,C/C(=N\NC(=O)COc1c(C)cccc1C)c1cccs1,8.57
9,CN(C)c1ccc(/C=N/NC(=O)c2ccn(C)n2)cc1,9.92
10,Oc1c(Cl)cc(Cl)cc1C=Nc1ccc(N2CCOCC2)cc1,9.19
11,Oc1ccccc1N1CCN(Cc2ncc(-c3ccccc3)o2)CC1,7
12,Cl.O=[N+]([O-])c1ccccc1/C=N/NC1=NCCCCC1,-0.325
13,CCOc1cc(/C=N\NC(=O)C2C(=O)NCC2c2ccccc2)ccc1OC (centres unmarked),10
14,Cc1cc2oc(=O)cc(CN3CCN(C/C=C/c4ccccc4)CC3)c2cc1O,-67.8
15,CCCOc1ccc(OCCN2CCCC(C)C2)cc1.O=C(O)C(=O)O (centres unmarked),0.638
16,CCCCCC(O)(CCN1CCCCC1)c1ccccc1.Cl (centres unmarked),-84.7
17,CCN1CCN(c2nc(Nc3ccc(OC)cc3)nc(N)c2[N+](=O)[O-])CC1,1.06
18,Cc1ccccc1S(=O)(=O)N1[C@@H](c2ccc(F)cc2)C(C(=O)O)=CC[C@H]1c1ccc(Cl)cc1,8.27
19,CN(C)CCN(C(=O)C1=COCCO1)c1nc2ccc(F)cc2s1.Cl,-57.7
20,O=C(NC(=S)Nc1ccccc1Br)c1ccc2c(c1)OCO2,-67.9
21,COc1ccc(N2C(=O)/C(=C\c3ccco3)N=C2SCC(=O)N(C(C)C)C(C)C)cc1Cl,20.1
22,CC(C)Oc1cccc(C(=O)C2CCCN(C(=O)CCc3cnn(C)c3)C2)c1 (centres unmarked),10.7

row,Compound,"hERG current change (%, negative = inhibition) at 1uM [%]"
1,NC(=O)c1ccc(-c2nnn(CC(=O)N(C3CCCCC3)C3CCS(=O)(=O)C3)n2)cc1 (centres unmarked),9.79
2,CCOc1ccc(Nc2nc(N)nc(CN(C)C3CCCCC3)n2)cc1,-58.2
3,N#Cc1c(N)n(CCc2ccc(F)cc2)c2nc3ccccc3nc12,19.9
4,CCn1c(SCC(=O)Nc2cc(NC(C)=O)ccc2OC)nnc1-c1cccnc1,7.42
5,Cn1nc2c(c1C(=O)N1CCCC(C(=O)c3cc(F)ccc3F)C1)CCCC2 (centres unmarked),10.8
6,Cc1ccc(C)c(CN2C(=O)CSc3ccc(C(=O)NCCN4CCOCC4)cc32)c1,20.1
7,Cl.OC(COc1ccccc1F)CN1CCC(Cc2ccccc2)CC1 (centres unmarked),-55.7
8,Cc1cc(N2CCN(C/C=C/c3ccccc3)CC2)n2ncnc2n1,-52.2
9,COc1cc(C(CCN2CCCC2)c2c(OC)cc(OC)c3c(C)cc(=O)oc23)cc(OC)c1OC (centres unmarked),-69
10,CC(=O)N1CCN(C(=O)COc2ccc(Br)cc2)CC1,3.21
11,Cc1cc(C)n(CCN(C)C(=O)C2CCC(=O)N(CCN3CCOCC3)C2)n1 (centres unmarked),16.1
12,Cc1ccc([N+](=O)[O-])cc1S(=O)(=O)Nc1ccc(O)c(Sc2ncn[nH]2)c1,14.7
13,CC(=O)Oc1ccc(/C=C(\NC(=O)c2ccco2)C(=O)NCc2ccco2)cc1,-11
14,CCOC(=O)c1oc2ccccc2c1CN1CCN(C)CC1.Cl,-50.2
15,COc1ccc(CC2(CO)CCN(Cc3cnn(-c4ccccc4OC)c3)CC2)cc1,-48.4
16,O=C(N/N=C/c1cc(Br)cs1)c1ccc2c(c1)OCCO2,9.48
17,CCCCc1nnc(NC(=O)COC)s1,16.3
18,CC[N+](C)(C)CCN(Cc1ccc(Cl)cc1)c1ccccn1.[Br-],-33.2
19,C=CCn1c(SCC(=O)N(CC)C2CCS(=O)(=O)C2)nc2ccccc2c1=O (centres unmarked),-81.6
20,CN1CCN(C(=O)CCC(=O)NCc2ccc(F)cc2)CC1,9.84
21,CCO.CN1CC=C2C(C#N)=C(N)C(C#N)(C#N)[C@H](c3ccoc3)[C@H]2C1,6.1
22,O=C(Cc1coc2cc3c(cc12)CCC3)NC1CCCCCCC1,0.112

row,Compound,"hERG current change (%, negative = inhibition) at 1uM [%]"
1,Cn1cccc1Cc1nnc(SCC(=O)N2CCCC2)n1CCc1ccccc1,10.7
2,CC(C)c1ccc2c(c1)[C@H]1OCC[C@H]1[C@@H](c1cccs1)N2,4.11
3,CC1CC1C(=O)Nc1nc(-c2cccs2)c(-c2cccs2)s1 (centres unmarked),7.23
4,O=c1c2c3c(sc2nc2n1CCCCC2)CCC3,10.9
5,Cc1ccc(-c2csc(NC(=O)c3ccc(F)cc3)c2C(=O)O)cc1,16
6,COc1ccc(CN2CCN(c3ccccc3F)CC2)cc1O,-51.2
7,CC(C(=O)N(C)Cc1ccccc1)N1CCN(C/C=C/c2ccccc2)CC1 (centres unmarked),-73.5
8,Cc1cc(N2CCN(S(=O)(=O)c3ccc(Cl)c(Cl)c3)CC2)c2ccccc2n1,4.58
9,Cc1cccc(CCNCc2cc3cccc(C)c3[nH]c2=O)c1,-35.7
10,C[C@H](NC(=O)c1nc[nH]c1C(=O)N[C@@H](CCCCNC(=O)OC(C)(C)C)C(=O)OC(C)(C)C)c1ccccc1,19.1
11,COc1ccc(CN2C3CCCC2CC(NC(=O)/C=C/c2ccccc2)C3)cc1 (centres unmarked),-84.2
12,O=C(NC1CCCCC1)c1ccc(NS(=O)(=O)c2cccc3cccnc23)cc1,12.5
13,CCOC(=O)c1cc2c(=O)n3cccc(C)c3nc2n(CCOC)c1=NC(C)=O,8.92
14,O=C(c1nc2ccccn2c1CN1CCC(Cc2ccccc2)CC1)N1CCCC1,-54.2
15,CC(Sc1nnc(Nc2ccccc2F)s1)C(=O)NC1CC1 (centres unmarked),3
16,Cc1cccn2c(=O)c3cc(C(=O)NC(C)C)c(=N)n(Cc4ccncc4)c3nc12,-67.2
17,CN(c1cccc(NC(=O)CN(c2cccc(F)c2)S(C)(=O)=O)c1)S(C)(=O)=O,11.3
18,CC(=O)Nc1ccc(S(=O)(=O)Nc2ccc(S(=O)(=O)N3CCCC3)cc2)cc1,4.58
19,Cc1cc(C)nc(-n2nc(C)cc2NC(=O)c2cccc(S(=O)(=O)N(C)C)c2)n1,8.89
20,Cc1sc2nc(CN3CCOCC3)nc(NS(=O)(=O)c3ccc4c(c3)OCCO4)c2c1C,13.1

# From paper PMC4336329 (PLoS ONE, 2015)
